JMJD2A Tudor = qHTS Assay for Inhibitors of JMJD2A-Tudor Domain; hit rate 4.4% among 390,000; AlphaScreen JMJD2A-Tudor / H3K4me3 peptide binding; Potency, µM (highest dose often 114 µM), inactives show at the highest dose activity change, negative = inhibition, usual class: inhibitors; Lysine-specific demethylase 4A (Homo sapiens), O75164; note: % is set by controls: 0 for no effect and ±100 for the full control effect; nearly all actives have a fitted effect of over 50% in size
PLK1 PBD inh = qHTS for Inhibitors of PLK1-PDB (polo-like kinase 1 - polo-box domain): Primary Screen; Serine/threonine-protein kinase PLK1 (Homo sapiens), P53350; Plk1 PBD binding of FITC phosphopeptide, fluorescence polarization; Potency, µM, for inactives: max response, negative = inhibition, usual class: inhibitors; hit rate 2.8% among 360,000; AID 720504, 2013; note: series mostly up to about 57 µM; % is set by controls: 0 for no effect and ±100 for the full control effect; nearly all actives have a fitted effect of over 65% in size
HP1b chromo inh = HTS for Inhibitors of HP1-beta Chromodomain Interactions with Methylated Histone Tails; Chromobox protein homolog 1 (Homo sapiens), P83916; AlphaScreen HP1-beta / biotin-H3K9me3 peptide binding; Potency, µM (doses to about 114 µM), without a hit: at the highest dose activity change, negative = inhibition, most hits filed as inhibitors; hit rate 0.56% among 390,000; note: nearly all actives have a fitted effect of over 70% in size
Target sequence (P83916 whole entry, looked up): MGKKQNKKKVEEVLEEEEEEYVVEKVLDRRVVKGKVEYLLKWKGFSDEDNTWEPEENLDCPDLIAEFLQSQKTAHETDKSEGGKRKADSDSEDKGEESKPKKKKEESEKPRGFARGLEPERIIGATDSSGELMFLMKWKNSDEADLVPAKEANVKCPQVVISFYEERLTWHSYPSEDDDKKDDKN
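HP1-beta protein (50 nM final) preincubated 30 min at room temperature with biotinylated H3(1-18)K9me3 peptide (50 nM) in PBS pH 7.4, 0.01% Tween-20, then compound added for 30 min. AlphaScreen streptavidin donor/nickel chelate acceptor beads (10 ug/mL final), 30 min dark, luminescence read.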
VDR inh = Inhibitors of the vitamin D receptor (VDR): qHTS. AID 504847, 2011. Potency, µM, for the others: max response, negative = inhibition, usual class: inhibitors. hit rate 0.93% among 400,000. VDR-SRC2-3 peptide fluorescence polarization, 2 h. Vitamin D3 receptor (Homo sapiens), P11473; note: % is set by controls: 0 for no effect and ±100 for the full control effect
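The screen uses fluorescence polarization to detect compounds that interfere with recruitment of the SRC2-3 coactivator peptide to VDR; plates are read after 2 h at room temperature.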
BAZ2B block = qHTS Assay for Inhibitors of BAZ2B; Bromodomain adjacent to zinc finger domain protein 2B (Homo sapiens), Q9UIF8; AlphaScreen BAZ2B-H3K14Ac peptide displacement; Potency, µM (highest dose often 114 µM), for the others: at the top dose activity change, negative = inhibition, most hits filed as inhibitors; hit rate 4.4% among 360,000; note: % is set by controls: 0 for no effect and ±100 for the full control effect; nearly all actives have a fitted effect of over 60% in size
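AlphaScreen luminescence quantifies BAZ2B engagement of H3K14Ac peptide; the protein and biotinylated peptide are both at 50 nM final, buffer PBS pH 7.4 with 0.01% Tween-20, all steps at room temperature.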
G9a block = qHTS Assay for Inhibitors of Histone Lysine Methyltransferase G9a. G9a H3K9 monomethylation, AlphaScreen, 2 h. Potency, µM (series often up to 102 µM), for the others: at the top dose activity, negative = inhibition, hits mostly inhibitors. hit rate 8.8% among 350,000. Histone-lysine N-methyltransferase EHMT2 (Homo sapiens), Q96KQ7; note: % is set by controls: 0 for no effect and ±100 for the full control effect; nearly all actives have a fitted effect of over 75% in size
Target sequence (Q96KQ7 913-1193 limits assumed): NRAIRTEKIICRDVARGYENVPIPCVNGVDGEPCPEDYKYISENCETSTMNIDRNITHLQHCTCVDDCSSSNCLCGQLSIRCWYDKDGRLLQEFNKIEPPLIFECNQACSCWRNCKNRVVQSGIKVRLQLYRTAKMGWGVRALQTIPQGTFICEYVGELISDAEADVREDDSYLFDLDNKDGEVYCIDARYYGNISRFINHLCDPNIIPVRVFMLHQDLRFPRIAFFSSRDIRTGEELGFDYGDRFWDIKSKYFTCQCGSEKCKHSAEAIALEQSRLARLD
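G9a (20 nM) preincubated 15 min RT with compounds, then 500 nM biotinylated H3K9 peptide and 20 uM SAM added; 2 h RT reaction. Monomethyl-H3K9 product detected by AlphaScreen with anti-H3K9me1 antibody, streptavidin donor and anti-rabbit IgG acceptor beads.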
Numbers without * were called inactive; ? = inconclusive; nt = no result shown; ! = not confirmed by another sample; [ ] = dose if it differs, or a comment. Shown are actives, neighbours in structure and some others; about 11% of the full set was active somewhere. Calls come from the whole dose curve; as a rule, active = well fitted curve in the direction sought with a large enough effect; inconclusive = small, poorly fitted or top-dose-only effect, or another doubt; inactive = no such curve, though single readings can be large; an effect the other way counts as inactive or inconclusive. Potency is the fitted concentration of half-maximal effect.

SMILES	JMJD2A Tudor	PLK1 PBD inh	HP1b chromo inh	VDR inh	BAZ2B block	G9a block
CCOC(=O)c1ccc[n+](CC(=O)c2ccc(NC(=O)c3ccccc3)cc2)c1	-0.7%	3.2%	48.6%	6.5%	-8.6%	-35.4%
C=CCOc1ccc(C2/C(=C(/O)c3ccc4c(c3)CC(C)O4)C(=O)C(=O)N2CCCN2CCOCC2)cc1 (configuration not stated)	?	-10.9%	2.1%	-10.4%	-29.5%	44.7µM*
CC(=O)Nc1ccc(NC(=O)CSc2ccc(-c3ccc4c(c3)OCO4)nn2)cc1	-25.7%	-20.5%	17.3%	-2.1%	2.6%	7.94µM*
CC1CCC(N2CCN(S(=O)(=O)Cc3ccccc3)CC2)CC1 (configuration not stated)	22.4µM*	3.5%	70.8µM*	-10.9%	50.1µM*	25.1µM*
O=C(O)COc1ccccc1C=NNC(=O)c1ccccc1NS(=O)(=O)c1cccs1	-11.0%	-6.9%	10.6%[57 µM]	-6.3%	nt	nt
COc1cc(C2C(C(=O)c3ccco3)=C(O)C(=O)N2CCc2ccccc2)ccc1O (configuration not stated)	?	-3.5%	16.3%	-10.8%	?	39.8µM*
Cc1ccc(S(=O)(=O)N2CCN(C(=O)c3ccco3)CC2)cc1	?	-25.4%	-8.4%	?	-12.8%	-4.4%
COCOCCn1cc(CN2CCS(=O)(=O)N(Cc3ccc(-c4cccc(CO)c4)cc3)C(CC(C)C)C2=O)nn1 (configuration not stated)	nt	1.9%	nt	nt	nt	nt
COC(=O)c1ccc(C2/C(=C(/O)c3ccc4c(c3)CC(C)O4)C(=O)C(=O)N2Cc2ccncc2)cc1 (configuration not stated)	-21.4%	-11.5%	61.0%	-1.7%	?	44.7µM*
CN1CCN(c2ncc3nc(-c4cc(F)cc(F)c4)c(=O)n(CCc4ccccc4)c3n2)CC1	nt	nt	nt	1.4%	nt	-7.9%[0.501 µM]
CCOC(=O)c1c(C)oc2c1c(C(c1ccccc1)N1CCOCC1)c(O)c1ccccc12 (configuration not stated)	-31.1%	-23.2%	-15.1%	-14.5%	-32.9%	?
Cc1[nH]c2ccccc2c1C(c1ccncc1)N1CCC(C)CC1 (configuration not stated)	?	?	-12.3%	-26.6%	-10.8%	28.2µM*
O=C(Nc1cccc(-n2cccn2)c1)C1CCCN(Cc2cc3ccccc3[nH]2)C1 (configuration not stated)	?	21.2µM*	-5.3%	?	70.8µM*	12.0%[12.7 µM]
Cc1ccccc1N=CC1=C(O)c2ccccc2C1=O	-34.7%	-4.1%	-18.3%	3.8%	-37.5%	44.7µM*
CCc1nc2c(OCCC3CCCCC3)cccn2c1N(C)C(=O)C(C)C	nt	-6.9%	nt	nt	nt	nt
O=C(Nc1cccc([N+](=O)[O-])c1)c1cc2ccccc2cc1O	-7.4%[11.4 µM]	?	36.1%	?	50.1µM*	?
O=C(c1ccccc1F)N1c2nc(-c3ccco3)nn2C2(CCCCC2)[C@@H]2CCCC[C@@H]21	?	nt	7.8%	-22.8%	12.0%	-6.0%[59 µM]
COc1ccc(-c2cc(C(=O)N3CCN(c4ncccn4)CC3)c3ccccc3n2)cc1OC	-12.4%	-1.2%	48.1%	6.0%	-4.3%	?
O=C1OC(c2ccc3c(c2)OCO3)=N/C1=C\c1ccc(C(=O)O)cc1	-19.7%	-26.9%	4.4%	-7.5%	-22.2%	39.8µM*
O=c1[nH]cnc2c1N=C(c1cccc([N+](=O)[O-])c1)CC(c1ccccc1)N2 (configuration not stated)	-19.9%	-13.5%	17.9%	?	?	-45.1%
COc1ccc(N2Cc3cccc(C(=O)N4CCN(C(=O)c5ccco5)CC4)c3C2=O)cc1	50.1µM*	?	?	-17.1%	50.1µM*	44.7µM*
CC(=O)NC(Cc1c[nH]c2ccccc12)C(=O)NCCc1ccccn1 (configuration not stated)	-10.6%	27.1%	1.4%	-8.8%	-16.1%	5.4%
CCCCCNC(=O)C(c1cc2ccccc2o1)n1c(=O)c(-c2cc3ccccc3[nH]2)nc2ccccc21 (configuration not stated)	nt	-1.6%	nt	nt	nt	nt
O=C(NNC(=S)Nc1ccccc1)c1cc(-c2cccnc2)nc2ccccc12	-23.4%	-13.8%	-6.0%	?	-19.9%	15.8µM*
CC1CCCC(C)N1C(=O)COC(=O)CSc1ccc(C(N)=O)cc1[N+](=O)[O-] (configuration not stated)	-21.9%	0.4%	-3.8%	-4.2%	0.8%	44.7µM*
SMILES	JMJD2A Tudor	PLK1 PBD inh	HP1b chromo inh	VDR inh	BAZ2B block	G9a block
c1cn(-c2ncnc3ccc(-c4ccoc4)cc23)cn1	nt	nt	nt	31.6µM*	nt	-1.3%[0.501 µM]
COc1ccc(C(=O)CN2CCN(c3ccc(Cl)cc3)CC2)cc1OC	-28.6%	-16.1%	19.4%	2.5%	-37.8%	22.4µM*
CC(=O)c1c(C)nc(-c2ccc(Cl)cc2)nc1N=CN(C)C	?	2.9%	17.1%	0.0%	79.4µM*	3.55µM*
CCSc1ncc(Cl)c(C(=O)Nc2ccc(S(=O)(=O)N3CCCCC3CC)cc2)n1 (configuration not stated)	-19.8%	nt	18.0%	-1.2%	-19.0%	-28.1%[59 µM]
CCCN1CCN(CCCNC(=O)c2ccc3c(c2)sc2nc(-c4ccc(OCC)cc4)cn23)CC1	?	nt	-16.7%	19.8%	28.2µM*	?
CCOC(=O)c1cc2c(=O)n3ccccc3nc2n(Cc2ccco2)c1=NC(=O)c1ccccc1OC	?	-11.5%	6.9%	56.2µM*!	-26.3%	-28.8%
O=C(O)COc1ccc(/C=N/n2c(COc3ccccc3)nc3ccccc3c2=O)cc1	-12.8%	-8.7%	23.2%	-7.4%	7.5%	?
CCOC(=O)C1=CC(=O)CC(C)(C)O1	-8.9%	8.5%	24.7%	12.9%	nt	nt
CCOC(=O)/C(C#N)=C/c1cc2cc(C)c(C)cc2nc1Cl	-26.6%	-6.9%	-9.4%	-14.8%	?	?
O=C(c1cnccn1)N1CCC[C@@]2(CCN(C(c3ccccc3)c3ccccc3)C2)C1	nt	nt	nt	-4.7%	nt	-1.6%[12.7 µM]
Cn1ncc(C#N)c1NC(=O)C1CC(c2ccccc2Cl)=NO1 (configuration not stated)	?	29.9µM*	0.5%	-22.1%	-16.9%	nt
COc1ccc(OC)c(NC(=O)Cn2cnc3onc(-c4ccc(Cl)cc4)c3c2=O)c1	-13.3%	nt	28.1%	-3.4%	12.2%	-3.7%[59 µM]
Cc1cc(C(=O)CSc2nc3ccccc3[nH]2)c(C)n1C	56.2µM*	-18.9%	?	7.1%	?	?
CCN1/C(=C/c2ccc3cccc(C)c3[n+]2CC)Sc2ccccc21	-27.8%	12.5%	-5.0%	-2.5%	50.1µM*	50.1µM*
Cc1ccc(N/C(=N/S(=O)(=O)c2cccs2)c2ccccc2)c(C)c1	-6.2%	2.0%	37.7%	-15.4%	-0.8%	9.1%
CC(=O)Nc1ccc(NC(=S)NC(=O)/C=C/c2ccco2)cc1	?	?	6.5%	?	?	2.2%[0.501 µM]

Screening results as filed in PubChem.
